Compound activity: PubChem, National Center for Advancing Translational Sciences (NCATS)
Hits are enriched below; roughly 8% of the tested compounds scored in any of these assays.
SW480 rerep: A quantitative high throughput screen for small molecules that induce DNA re-replication in SW480 colon adenocarcinoma cells; SW480 DNA re-replication, Hoechst DNA content imaging, 48 h; Potency, µM (top dose mostly 46.1 µM), actives largely listed as activators; 1.8% of 340,000 active; further: nearly all actives have a fitted effect of over 55% in size
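Quantitative HTS format with DMSO vehicle controls; 48 hr drug incubation at 37 C, then 40 min Hoechst staining and scanning imager measurement at 405 nm excitation.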
HT1080NT lethal: qHTS for induction of synthetic lethality in tumor cells producing 2HG: qHTS for the HT-1080-NT fibrosarcoma cell line | HT-1080-NT fibrosarcoma viability, CellTiter-Glo ATP luminescence, 48 h | Potency, µM (highest dose often 46.1 µM), usual class: cytotoxic | 1.6% of 360,000 active | AID 686970, 2013;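 further: NT is the 2HG producing partner of a matched IDH1 knockdown line; nearly all actives have a fitted effect of over 55% in size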
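Fibrosarcoma NT cells, 750 per well in 5% FBS RPMI, were exposed to compound for 48 hours. Viability: CellTiter-Glo luminescence.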
KB-3-1 tox: qHTS assay for MDR1-selective chemotherapeutics: Primary screen using the parental adenocarcinoma cell KB-3-1; 1.4% of 400,000 active; AID 1347075, 2019; KB-3-1 viability, CellTiter-Glo ATP luminescence, 72 h; Potency, µM (top dose mostly 46.1 µM), usual class: cytotoxic; further: nearly all actives have a fitted effect of over 60% in size
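72 h, 37 °C compound treatment of KB-3-1 parental cells; CellTiter-Glo added, 10 min, luminescence read. Data corrected against DMSO-only plates and normalized before curve fitting.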
MCF10A rereplic: A quantitative high throughput screen for small molecules that induce DNA re-replication in MCF 10a normal breast cells; MCF 10A DNA re-replication, Hoechst nuclear intensity, 48 h; 2.9% of 350,000 active; Potency, µM (titrated, usually from 46.1 µM), actives largely listed as activators; AID 624296, 2012; further: nearly all actives have a fitted effect of over 50% in size
KB-V1 MDR tox: qHTS assay for MDR1-selective chemotherapeutics: Primary screen using the drug-selected MDR subline cells KB-V1 | KB-V1 MDR cells viability, CellTiter-Glo, 72 h | Potency, µM (highest dose often 46.1 µM), most hits filed as cytotoxic | 3.4% of 400,000 active; further: nearly all actives have a fitted effect of over 60% in size
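Drug-selected KB-V1 cells, grown in DMEM lacking phenol red with 10% FBS, receive compound titrations; after three days at 37 degrees C, surviving cell ATP is quantified by CellTiter-Glo luminescence and responses normalized and curve-fitted.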
HT1080 IDH1KD tx: qHTS for induction of synthetic lethality in tumor cells producing 2HG: qHTS for the HT-1080-IDH1KD cell line; HT-1080 IDH1 knockdown viability, ATP luminescence, 48 h; AID 686971, 2013; 2% of 360,000 active; Potency, µM (top dose mostly 46.1 µM), hits mostly cytotoxic
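CellTiter-Glo luminescence after 48 h compound exposure at 37 degrees C of IDH1-knockdown HT-1080 cells in 5% FBS RPMI. %Activity scaled between DMSO wells and cell-free media wells, with curves fitted and assigned curve classes.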
A number is an active result; . = inactive; ? = inconclusive; / = not tested or not shown; ! = repeats disagree; [ ] = another dose, or the depositor's remark. The call rests on the fitted dose curve; in most records, active means well fitted curve in the direction sought with a large enough effect; inconclusive means small, poorly fitted or top-dose-only effect, or another doubt; inactive means no such curve, though single readings can be large; an effect the other way counts as inactive or inconclusive.

SMILES | SW480 rerep | HT1080NT lethal | KB-3-1 tox | MCF10A rereplic | KB-V1 MDR tox | HT1080 IDH1KD tx
COc1ccc(S(=O)(=O)Nc2ccccc2C)cc1 | 13µM | ? | ? | 20.6µM | ? | ?
COCCCNC(=S)NCCNc1nc2c(C)c(C)ccc2cc1C#N | ? | . | . | 23µM | ? | .
CCOC(=O)c1ccc(NC(=O)CCNS(=O)(=O)c2cccs2)cc1 | . | . | . | . | . | .
O=C(COC(=O)c1ccc(O)cc1)c1ccc2c(c1)OCCO2 | . | . | . | . | . | .
O=C1NC(=Nc2ccccc2)S/C1=C\c1cccs1 | . | . | . | . | . | .
N#Cc1ccccc1Oc1ccccc1C=O | . | . | . | ? | . | .
Cc1ccc(C(=O)c2cn(Cc3ccccc3F)c3cc4c(cc3c2=O)OCO4)cc1 | / | / | . | / | . | /
CC1=C(C(=O)Nc2ccccc2)C(c2ccncc2)n2nc(SCc3ccccc3F)nc2N1 (stereo not given) | / | / | . | / | . | /
Cc1ccc2c(c1)nnn2C1CCN(S(=O)(=O)c2ccc(C(=O)NC3CCCC3)cc2)CC1 | . | . | . | . | ? | .
COc1ccc(S(=O)(=O)N2c3cc(Cl)ccc3Oc3nc4ccccc4nc32)cc1 | 2.06µM | ? | 2.06µM | 1.03µM | 7.31µM | 0.92µM
Cc1ccc(SCc2nc(-c3ccncc3)no2)cc1 | ? | . | . | 16µM | . | .
Cc1cc(C)nc(N2CCC(C(=O)NC3CCCc4ccccc43)CC2)n1 (stereo not given) | . | . | . | . | . | .
O=C(N/N=C/c1ccc(O)c(O)c1)c1cccc(S(=O)(=O)N2CCCCC2)c1 | . | . | . | . | . | .
O=C(NCCc1ccc2c(c1)OCCO2)c1cc(F)cc(F)c1 | . | . | ? | . | 11.6µM | .
CCCCCCCCCC[n+]1ccc(/C=C/c2c(C)[nH]c3ccccc23)c2ccccc21 | / | / | 5.8µM | / | ? | /
O=c1[nH]c(-c2ccccn2)nc2sc(-c3ccccc3)cc12 | 6.5µM | ? | ? | 1.3µM | ? | .
O=S1(=O)c2ccc(Br)cc2N2CCC[C@@H]2CN1Cc1ccc(Cl)cc1 | ? | . | . | ? | ? | .
COC(=O)[C@]1(C)N[C@H](CN(C)C(=O)c2ccc(F)cc2)[C@@H]2C(=O)N(C)C(=O)[C@@H]21 | .[9.22 µM] | . | . | . | . | .
CCOCCCn1c(=N)c(S(=O)(=O)c2ccccc2)cc2c(=O)n3cc(C)ccc3nc21 | 5.8µM | . | . | 8.2µM | ? | .
CCN(CC)C(=O)CSc1nnc(-c2ccccc2)c(-c2ccccc2)n1 | . | . | . | ? | 3.3µM | .
CC1=NN(C(=O)c2nn(C)cc2Br)C(O)(C(F)(F)F)C1 (stereo not given) | 13µM | . | . | ? | . | .
CCOC(=O)c1c(NC(=O)c2c(-c3ccccc3)noc2C)sc(C)c1-c1ccccc1 | ? | . | 2.1µM | ? | 6.5µM | ?
COc1ccc2c(c1)O[C@H](c1ccc3c(c1)OCO3)[C@@H](OC(=O)Nc1cc(OC)c(OC)c(OC)c1)C2=O | 12µM | / | / | ? | / | /
O=C(CN(Cc1ccccc1)C(=O)CSc1nnc(COc2ccccc2)o1)NC1CCCC1 | . | . | . | . | . | .
Cc1cc(NC(=O)c2ccccc2F)ncc1NC(=O)c1cccs1 | . | . | . | . | . | .
CCOc1ccc(NC(=O)N2CCN(C(=O)c3nsc4ccccc34)CC2)cc1 | / | / | . | / | . | /
COc1cc(C2C(C#N)=C(N)N(Nc3ccccc3)C3=C2C(=O)CC(C)(C)C3)ccc1OCc1ccccc1 (stereo not given) | 26µM | ? | ? | ? | . | ?
CCCCOC(C)n1cc(F)c(=O)[nH]c1=O (stereo not given) | . | . | . | . | . | .
Cc1ccc(-n2ncc3c(=O)n(CC(=O)N4CCCc5ccccc54)cnc32)cc1C | . | . | . | ? | 18µM | .
C[C@H]1CN([C@@H](C)CO)C(=O)c2cc(-c3cccc(C#N)c3)cnc2O[C@H]1CN(C)C(=O)c1ccccn1 | / | . | . | / | . | .
